This is a sample that favours compounds with a hit; in the whole collection about 9.1% have one here.
D1 allo mod: D1 CRE-luciferase signal change, two-sided – cell-based, HEK293 D1, dopamine EC30, D1 allosteric modulator project, primary screen; actives 5.9% (n = 58,000); B-score at 10 µM; D(1A) dopamine receptor (Homo sapiens), P21728; dopamine EC30 potentiation; actives deviate in either direction;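 active = luminescence count or its row- and column-corrected plate score outside the 99.7% band of the plate's sample wells, on either side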
Target sequence (P21728 whole entry, looked up): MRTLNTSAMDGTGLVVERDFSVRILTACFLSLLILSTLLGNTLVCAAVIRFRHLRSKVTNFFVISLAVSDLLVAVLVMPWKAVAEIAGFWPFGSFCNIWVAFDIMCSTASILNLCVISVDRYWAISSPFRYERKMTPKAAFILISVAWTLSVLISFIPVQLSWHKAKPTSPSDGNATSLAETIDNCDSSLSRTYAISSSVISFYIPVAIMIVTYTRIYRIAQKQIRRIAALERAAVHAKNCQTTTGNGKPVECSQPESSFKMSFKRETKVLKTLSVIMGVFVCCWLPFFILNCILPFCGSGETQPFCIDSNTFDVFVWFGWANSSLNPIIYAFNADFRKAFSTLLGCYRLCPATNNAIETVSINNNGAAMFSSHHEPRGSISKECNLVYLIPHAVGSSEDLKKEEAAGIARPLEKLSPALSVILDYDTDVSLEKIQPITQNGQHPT
M1 agonist: M1 muscarinic receptor agonists, primary screen, CHO-M1 cells, Fluo-4 calcium, agonist mode. Muscarinic acetylcholine receptor M1. Fluo-4 calcium fluorescence; active compounds read high. B-score at 10 µM. actives 3% (n = 64,000). AID 626, 2007;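 active = fluorescence rise, raw or as B-score row- and column-corrected plate score, outside the 99.7% band of its plate's samples, either direction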
M1 antag: antagonists of rat M1 muscarinic receptor; CHO-M1 cells, Fluo-4 calcium, ACh EC80 antagonist mode; active compounds read low; B-score at 10 µM; Muscarinic acetylcholine receptor M1 (Rattus norvegicus), P08482; actives 3.4% (n = 64,000); AID 628, 2007;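 active = calcium fluorescence response, raw or row-and-column corrected B-score, differing from the plate sample mean either way at a set confidence level, mostly lower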
Htt clearance: clearance of mutant huntingtin inclusions, primary screen, imaging, HeLa Exon1htt(103Q)mCFP, confocal imaging; aggregate imaging; zero = plate's median compound well; inhibition, % at 1.5 µM; actives 0.42% (n = 47,000);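 active = inhibition of aggregate fluorescence above about 70%, also judged a hit by eye on the cell image, limit read from the data, passing the limit was not always enough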;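 note: cells exposed to compound for three days before fixation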
Each line names hits and unclear results; the compound was inactive in the other large screens.

COc1nc(C)ccc1-c1noc(-c2ccccn2)n1	D1 allo mod -4.1 (no result: Htt clearance)
CCCN(CCC)CCNC(=O)c1cc2c(=O)n(C)c3ccccc3c2n1C	none
COC(=O)Nc1sccc1C(=O)Nc1sccc1C(=O)OC	none (no result: D1 allo mod)
COc1cccc(-c2cc(C(=O)N3CCCCCC3)no2)c1	D1 allo mod -4.85 (no result: Htt clearance)
CCCC1C2CN(C(C)C)CC=C2C(C#N)=C(N)C1(C#N)C#N (configuration not stated)	M1 agonist 8.33
COC(=O)c1oc2ccccc2c1NC(=O)CN1CCCC1	D1 allo mod 13.3 (no result: Htt clearance)
CCOC(=O)C(CC)Sc1nc2c(c(=O)[nH]c(=O)n2C)n1CCc1ccccc1 (configuration not stated)	none
CN(C)c1ccc(-c2nc3ccccc3n2C)cc1	D1 allo mod -5.12
COc1ccc(C(=O)N(Cc2ccco2)C(C(=O)NC2CCCC2)c2ccc(O)cc2)cc1OC (configuration not stated)	M1 agonist 2.6 (no result: Htt clearance)
COc1ccc2cc3cc(C(=O)NCCc4ccc(OC)c(OC)c4)oc3nc2c1	none
O=C(c1nc2n(n1)C(c1ccc(Cl)cc1)C=C(c1ccccc1)N2)N1CCOCC1 (configuration not stated)	M1 agonist 46.4
Clc1ccc(-c2cc(COc3ccc4ccccc4c3)no2)cc1	none (no result: D1 allo mod, M1 agonist, M1 antag)
CN1C(=O)CC(N2CCN(c3ccc(Cl)c(Cl)c3)CC2)C1=O (configuration not stated)	none (no result: D1 allo mod, Htt clearance)
COc1ccccc1-c1nc(-c2ccccn2)no1	D1 allo mod -7.4 (no result: Htt clearance)
O=C(Nc1cccnc1)c1ccc(Oc2ccccc2)cc1	D1 allo mod -6.38
CC(C)OC(=O)CC(=O)c1sc2nc3c(cc2c1N)CN(C)CC3	M1 agonist 7.33 (no result: Htt clearance)
CCCCNC(=O)Nc1ccnn1C1CCCCC1	M1 antag 2.4 (no result: Htt clearance)
CCN(CC)S(=O)(=O)c1ccc(C2CNC(=O)C2)cc1 (configuration not stated)	none
CC(C)(C)c1cc(NC(=O)c2cccnc2)no1	Htt clearance 78 (no result: D1 allo mod)
COc1ccc(OCC(=O)Nc2ccc(S(=O)(=O)N3CCOCC3)cc2)cc1	Htt clearance 87
CSc1nsc(SCC(=O)N2CCCc3ccccc32)n1	none
CCN(CC)C(=O)C1CCN(Cc2ccc(Br)cc2)CC1	none (no result: Htt clearance)
CCOC(=O)c1cc(CC)sc1NC(=O)Cc1ccccc1	none (no result: D1 allo mod, M1 agonist, M1 antag)
C=CCNC(=S)NNC(=O)COc1cccc(Cl)c1	none (no result: D1 allo mod, M1 agonist, M1 antag)
CCn1nnc(NC(=O)c2cc3ccccc3o2)n1	M1 antag 3.35
C=CCOc1c(CNc2ccc(S(N)(=O)=O)cc2)cccc1OC	none (no result: D1 allo mod, M1 agonist, M1 antag)
c1ccc(C2=Nn3c(nnc3-c3ccccn3)SC2)cc1	none (no result: D1 allo mod)
O=C(NCC(c1cccnc1)N1CCN(c2ccc(F)cc2)CC1)c1ccc(F)cc1 (configuration not stated)	none
COc1ccc(N(CC(=O)O)S(=O)(=O)c2cccnc2)cc1	Htt clearance 71.2
O=C(CC1Nc2ccccc2NC1=O)c1ccccc1 (configuration not stated)	M1 agonist 3.9
Cc1cc(C)c2cc(CN(CCN3CCCC3)C(=O)Nc3ccc(F)cc3)c(=O)[nH]c2c1	D1 allo mod -3.09 (no result: Htt clearance)
O=C(c1cc(-c2ccc3c(c2)OCO3)on1)N1CCN(c2ccccc2)CC1	none
CC(C)CC(=O)NCc1ccc(F)cc1	none (no result: D1 allo mod, M1 agonist, M1 antag)
O=S1(=O)C=C(Sc2nnc(-c3ccccc3)o2)c2ccccc21	D1 allo mod -2.92 (no result: Htt clearance)
CN(C)S(=O)(=O)c1ccc2nc(NC(=O)c3cccnc3)sc2c1	none
O=c1c2ccccc2sc2nc(C3CCCCC3)n(Cc3ccco3)c(=O)c12	none (no result: Htt clearance)
COc1ccc(C2C=C(c3ccc(Cl)cc3)Nc3nc(NC(C)=O)nn32)cc1 (configuration not stated)	M1 agonist 235 (no result: D1 allo mod)
Cc1c(-n2c(CN3C(=O)c4ccccc4C3=O)nc3ccccc3c2=O)c(=O)n(-c2ccccc2)n1C	M1 antag 1.51 (no result: Htt clearance)
COC(=O)C(Cc1ccccc1)NC(=O)CSc1nc(N)cc(=O)[nH]1 (configuration not stated)	none (no result: Htt clearance)
CCOc1ccccc1NC(=O)CN(c1ccc(C)cc1)S(=O)(=O)c1c(C)noc1C	none
O=C(COc1ccccc1)Nc1ccc(S(=O)(=O)N2CCOCC2)cc1	none
Cc1ccnc(NC(=O)Nc2cccc(F)c2)c1	D1 allo mod -5.3 (no result: Htt clearance)
CCOc1ccc(C2=Nn3c(nnc3-c3cccnc3)SC2)cc1	none (no result: D1 allo mod, Htt clearance)
CCN1CCN(C(c2cccs2)C(C)NC(=O)c2ccccc2OC)CC1 (configuration not stated)	none (no result: Htt clearance)
C=CCOc1nc(N(C)C)nc(N(C)C)n1	none
CCN1CCN(c2nc(SC)nc3sc4c(c23)CC(C)(C)OC4)CC1	none (no result: Htt clearance)
COc1ccc(-c2nc(N)ncc2Oc2ccccc2Br)c(O)c1	D1 allo mod 14
CCCCOC(=O)C1=C(C)Nc2ncnn2C1c1cc(OC)c(OC)cc1OC (configuration not stated)	none
COc1ccc2[nH]c3nc(SC(C)C)nnc3c2c1	D1 allo mod -4.03 (no result: Htt clearance)
O=C1CC(N2CCOCC2)C(=O)N1Cc1ccc(N2CCCC2=O)cc1 (configuration not stated)	none
N#Cc1c(SCC(N)=O)nc2c(c1-c1ccc(OCc3ccccc3)cc1)CCCC2	none (no result: D1 allo mod, M1 agonist, M1 antag)
CCn1cc(S(=O)(=O)CC(=O)N2CCc3ccccc32)c2ccccc21	none (no result: Htt clearance)
Cc1nc(=O)c(-c2ccccc2)c(C)n1-c1ccccc1O	D1 allo mod -5.57 (no result: Htt clearance)
COc1ccc(CNc2nc3nc(C)c(Cl)c(C)n3n2)cc1OC	D1 allo mod 6.2
OC12CCCCC1C(c1ccc3c(c1)OCO3)N(Cc1ccccc1F)CC2 (configuration not stated)	Htt clearance 72.9
CN1CCc2c(sc3c2C(=O)NC(c2ccco2)N3)C1 (configuration not stated)	none (no result: Htt clearance)
N#Cc1c(SCC(N)=O)nsc1SCc1ccc(Cl)cc1	none (no result: Htt clearance)
Cc1ccc(-c2c3c(=O)n(C)c(=O)n(C)c3c3c(C)cc(C)nn23)cc1	M1 agonist 9.52, M1 antag -12.9 (no result: D1 allo mod, Htt clearance)
CC(=O)c1ccc(Nc2nc(NCCO)nc(OC(C(F)(F)F)C(F)(F)F)n2)cc1	none (no result: D1 allo mod, M1 agonist, M1 antag)
CCOC(=O)N1CCN(C(=O)c2cc(Cl)c(Cl)cc2C(=O)O)CC1	M1 agonist 4.61
c1ccc2c(c1)nc(CN1CCOCC1)n1c3ccccc3nc21	none (no result: D1 allo mod, Htt clearance)
O=C(O)c1c2c(nc3ccc(S(=O)(=O)N4CCC(C(=O)NC5CCCC5)CC4)cc13)CCCCC2	M1 agonist -2.29 (no result: D1 allo mod, Htt clearance)
O=C(C1CCCN(Cc2ccccc2)C1)N1CCCCC1 (configuration not stated)	none (no result: D1 allo mod, M1 agonist, M1 antag)
CCOC(=O)c1sc(NC(=O)C(CC)Sc2nnc3c4ccccc4n(CC)c3n2)nc1C (configuration not stated)	D1 allo mod 4.2 (no result: Htt clearance)
Cc1ccc(NC2=NC3(CCCCC3)N=C(N)N2)c(C)c1	D1 allo mod -4.11
Cc1ccc(-c2nnc(Nc3ccccc3)o2)cc1	D1 allo mod -4.2 (no result: Htt clearance)

Source: PubChem BioAssay (several laboratories)
